For 27 molecules, outcome and Potency results are on record in PubChem BioAssay (NCATS).

Assay [1] addresses Mitogen-activated protein kinase 10 (Mus musculus) (UniProt Q61831). Description: JNK3 AlphaScreen Assay (AID 530; active means well fitted curve in either direction with a large enough effect, not every such curve was filed as active;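 further: kinase came from lysate of stimulated human HepG2 cells; signal reports phosphorylation of biotinylated GST-cJun 1-79 at Ser73 with 10 µM ATP; series mostly up to about 57 µM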). A digest of the protocol:
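HepG2 lysate (IL-1b/TNFa pre-activated) + biotin-GST-cJun 1-79 + anti-pSer73 cJun; cpd titration, 15 min RT; ATP 10 uM start; Tris pH 7.6, MgCl2, DTT, vanadate; beads in EDTA buffer; AlphaScreen.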
Background: Bead proximity is the source of the signal in Alpha formats.

The target in assay [2] is Cytochrome P450 3A4 (Homo sapiens) (UniProt P08684). As to the kind of experiment: qHTS Assay for Inhibitors and Substrates of Cytochrome P450 3A4 (AID 884). Further: nearly all actives have a fitted effect of over 50% in size. Further: potency means the concentration at half of the fitted maximal effect. A digest of the protocol: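 Luminescent readout of luciferin produced by CYP3A4 (20 nM) dealkylation of Luciferin-PPXE, 25 uM (its KM). NADPH-driven reaction ran 60 min at RT after 10 min compound preincubation; data scaled to 57 uM ketoconazole as 100% inhibition.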
Cytochrome P450 3A4 (Homo sapiens), sequence (P08684 whole entry, looked up): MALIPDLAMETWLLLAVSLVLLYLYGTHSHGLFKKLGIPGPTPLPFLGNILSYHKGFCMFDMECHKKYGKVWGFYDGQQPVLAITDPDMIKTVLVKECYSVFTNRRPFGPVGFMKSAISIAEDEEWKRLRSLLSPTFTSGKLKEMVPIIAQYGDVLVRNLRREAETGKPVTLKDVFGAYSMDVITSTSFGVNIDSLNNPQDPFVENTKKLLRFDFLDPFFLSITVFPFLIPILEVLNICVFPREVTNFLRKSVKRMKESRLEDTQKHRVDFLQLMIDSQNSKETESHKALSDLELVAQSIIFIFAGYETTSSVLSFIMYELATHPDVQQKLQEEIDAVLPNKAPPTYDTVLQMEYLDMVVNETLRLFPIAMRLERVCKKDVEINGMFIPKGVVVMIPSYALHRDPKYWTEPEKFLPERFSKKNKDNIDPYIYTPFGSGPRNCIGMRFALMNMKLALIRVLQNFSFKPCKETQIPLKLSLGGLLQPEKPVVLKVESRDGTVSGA
A general note: In qHTS, concentration-response curves come from the screen itself.

In assay [3] the target is Calcium and integrin-binding protein 1 (Homo sapiens) (UniProt Q99828). As to the kind of experiment: Primary qHTS for Identification of Calcium Integrin Binding Protein 1 (CIB1) Competitor (AID 1508620). Further: top concentration of the series differs between compounds. A digest of the protocol: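 Fluorescence polarization competition: GST-tagged CIB1 (1 uM final) preincubated with compound 15 min at room temperature, then FITC-labelled alphaIIb peptide (100 nM final) added. After 15 min at room temperature, polarization read at Ex 480/Em 540.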
Calcium and integrin-binding protein 1 (Homo sapiens), sequence (Q99828 whole entry, looked up): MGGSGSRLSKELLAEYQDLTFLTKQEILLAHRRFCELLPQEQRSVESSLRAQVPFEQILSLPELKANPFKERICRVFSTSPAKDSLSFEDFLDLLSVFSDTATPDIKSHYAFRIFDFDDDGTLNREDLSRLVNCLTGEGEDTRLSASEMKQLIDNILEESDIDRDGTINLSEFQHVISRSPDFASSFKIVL

Assay [4] has as its target Cytochrome P450 3A4 (Homo sapiens) (UniProt P08684). As to the kind of experiment: qHTS Assay for Activators of Cytochrome P450 3A4 (AID 885). Further: nearly all actives have a fitted effect of over 65% in size. Further: potency means the concentration at half of the fitted maximal effect. A digest of the protocol:
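Luminescent readout of luciferin formed from 25 uM Luciferin-PPXE (KM level) by 20 nM CYP3A4 in 200 mM KPO4, with 60 min NADPH-driven reaction at room temperature after 10 min compound exposure. Ketoconazole (57 uM) defined 100% inhibition.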

Results filed as inconclusive are left out. Where a call stands in place of a potency, no number is given. Active and inactive are the calls of the source. Unless noted, the call rests on the fitted dose curve; in most records, active means well fitted curve in the direction sought with a large enough effect; inconclusive means small, poorly fitted or top-dose-only effect, or another doubt; inactive means no such curve, though single readings can be large; an effect the other way counts as inactive or inconclusive.

Take `CCCn1c(C)nc2c(NCC(C)(C)CN(C)C)nc(C)nc21`: in assay [1], the call was inactive. Besides, the Potency entry in assay [2] and in assay [3] was “inactive” throughout.

Regarding `Cc1nc(NCCO)c2nc(-c3ccccc3)n(CCCN(C)C)c2n1`, the outcome in assay [1] was inactive. In assay [3], the Potency result was “inactive”.

Take `CCN(CC)CCCn1c(-c2ccccc2)nc2c(NCCOC)nc(C)nc21`: in assay [1], the call was inactive. Further, the Potency result in assay [2] and in assay [3] was “inactive” throughout.

Turning to `CCN(CC)CCCCn1c(-c2ccccc2)nc2c(NCCOC)nc(C)nc21`, in assay [1], the molecule was classed as inactive. The Potency result in assay [2] and in assay [3] was “inactive” throughout.

`CCCn1c(-c2ccc(F)cc2)nc2c(NCCN3CCCC3)nc(C)nc21`: the result in assay [1] was inactive. Also, the Potency result in assay [2] and in assay [3] was “inactive” throughout.

Take `COCCN(CCOC)c1nc(C)nc2c1nc(-c1ccccc1)n2CCCN1CCCCC1C` (stereo not drawn): in assay [1], the molecule was called inactive. In assay [2], the Potency is 12.6 µM (active). The Potency entry in assay [3] was “inactive”.

As to `Cc1nc(NCc2ccccc2)c2nc(-c3ccccc3)n(C3CCN(Cc4ccccc4)C3)c2n1` (stereo not drawn), the result in assay [1] was inactive. In addition, the Potency in assay [2] was 3.98 µM (active). Besides, the Potency result in assay [4] and in assay [3] was “inactive” in each case.

`Cc1nc(NCc2ccccc2)c2nc(-c3ccccc3)n(CCCN3CCOCC3)c2n1`: in assay [1], the outcome was inactive. In assay [2], the Potency was 3.98 µM (active). The Potency result in assay [4] and in assay [3] was “inactive” in each case.

For the molecule `CCN1CCCC1Cn1c(-c2ccccc2)nc2c(NCCOC)nc(C)nc21` (stereo not drawn), in assay [1], the result was inactive. In assay [2], the Potency was 20 µM (active). For the same molecule, the Potency entry in assay [4] and in assay [3] was “inactive” each time.

Consider `Cc1nc(NCc2ccccc2)c2nc(-c3ccccc3)n(CCCN(C)C)c2n1`, for which the molecule was classed as inactive in assay [1]. In addition, the Potency in assay [2] was 12.6 µM (active). In addition, the Potency entry in assay [4] and in assay [3] was “inactive” each time.

Take `CCCn1c(C)nc2c(NCCN3CCCC3)nc(C)nc21`: the result in assay [1] was inactive. The Potency result in assay [2] and in assay [3] was “inactive” throughout. The Potency in assay [4] was 15.8 µM (active).

As to `CCCCNc1nc(C)nc2c1nc(-c1ccccc1)n2C1CCN(Cc2ccccc2)C1` (stereo not drawn), in assay [1], the molecule was classed as inactive. Besides, the Potency in assay [2] is 7.94 µM (active). The Potency entry in assay [4] and in assay [3] was “inactive” in each case.

For `CCN(CC)CCCC(C)n1c(-c2ccccc2)nc2c(NCCO)nc(C)nc21` (stereo not drawn), the molecule was classed as inactive in assay [1]. The Potency result in assay [2] and in assay [3] was “inactive” throughout.

Regarding `CCCn1c(-c2ccc(F)cc2)nc2c(N3CCN(CCn4ccnc4)CC3)nc(C)nc21`, the molecule was called inactive in assay [1]. Moreover, the Potency in assay [2] is 0.631 µM (active). Besides, the Potency entry in assay [4] and in assay [3] was “inactive” throughout.

`Cc1nc(NC2CCCCC2)c2nc(-c3ccccc3)n(C(C)CN(C)C)c2n1` (stereo not drawn): the molecule was called inactive in assay [1]. Further, in assay [2], the Potency is 12.6 µM (active). The Potency result in assay [4] and in assay [3] was “inactive” throughout.

Turning to `CCCCNc1nc(C)nc2c1nc(-c1ccccc1)n2C(C)CCCN(CC)CC` (stereo not drawn), the molecule was called inactive in assay [1]. The Potency in assay [2] is 10 µM (active). Besides, the Potency entry in assay [4] and in assay [3] was “inactive” each time.

For `CCN(CC)CCCC(C)n1c(-c2ccccc2)nc2c(NCc3ccccc3)nc(C)nc21` (stereo not drawn), in assay [1], the molecule was classed as inactive. Moreover, the Potency in assay [2] was 5.01 µM (active). The Potency entry in assay [4] and in assay [3] was “inactive” throughout.

Regarding `CCCCNc1nc(C)nc2c1nc(-c1ccccc1)n2CCN1CCCCC1`, the call in assay [1] was inactive. Further, the Potency in assay [2] is 3.16 µM (active). Moreover, the Potency entry in assay [4] and in assay [3] was “inactive” each time.

Regarding `COCCN(CCOC)c1nc(C)nc2c1nc(-c1ccccc1)n2CCN1CCOCC1`, the result in assay [1] was inactive. Further, the Potency in assay [2] is 1 µM (active). In addition, the Potency entry in assay [4] and in assay [3] was “inactive” throughout.

Turning to `CCCn1c(-c2ccc(F)cc2)nc2c(NCCCN(C)C)nc(C)nc21`, the call in assay [1] was inactive. In addition, the Potency result in assay [2] and in assay [3] was “inactive” in each case.

For the molecule `CCCCNc1nc(C)nc2c1nc(-c1ccccc1)n2CC1CCCN1CC` (stereo not drawn), the result in assay [1] was inactive. For the same molecule, in assay [2], the Potency is 3.98 µM (active). For the same molecule, the Potency entry in assay [4] and in assay [3] was “inactive” throughout.

Consider `Cc1nc(Nc2ccccc2)c2nc(-c3ccccc3)n(CCN3CCOCC3)c2n1`, for which, in assay [1], the outcome was inactive. In addition, in assay [2], the Potency was 1.58 µM (active). Further, the Potency entry in assay [3] is “inactive”.

For the molecule `Cc1nc(NCc2ccccc2)c2nc(-c3ccccc3)n(C(C)CN(C)C)c2n1` (stereo not drawn), in assay [1], the call was inactive. Besides, the Potency in assay [2] is 10 µM (active). The Potency result in assay [4] and in assay [3] was “inactive” throughout.

Turning to `CCN1CCCC1Cn1c(-c2ccccc2)nc2c(N(CCOC)CCOC)nc(C)nc21` (stereo not drawn), the molecule was called inactive in assay [1]. Besides, the Potency in assay [2] was 15.8 µM (active). For the same molecule, the Potency result in assay [4] and in assay [3] was “inactive” throughout.

As to `Cc1nc(NCc2ccccc2)c2nc(-c3ccccc3)n(CCN3CCCC3)c2n1`, the molecule was called inactive in assay [1]. Besides, in assay [2], the Potency was 10 µM (active). In addition, the Potency entry in assay [4] and in assay [3] was “inactive” throughout.

Regarding `CCN(CC)CCn1c(-c2ccccc2)nc2c(NCc3ccccc3)nc(C)nc21`, in assay [1], the molecule was classed as inactive. In assay [2], the Potency is 12.6 µM (active). For the same molecule, the Potency entry in assay [4] and in assay [3] was “inactive” each time.

`Cc1nc(NCc2ccccc2)c2nc(-c3ccccc3)n(CCN3CCCCC3)c2n1`: the molecule was called inactive in assay [1]. Besides, in assay [2], the Potency was 2.51 µM (active). Besides, the Potency result in assay [4] and in assay [3] was “inactive” in each case.
